The campaign covered roughly 5,500 compounds. About 2,000 (36%) were called active. Not shown: some 18% with an inconclusive outcome. Rule as the data show it: active = normalized growth mostly below about 0.91 (no sharp cut-off); inconclusive = no clear call, values can overlap the other calls; inactive = mostly above about 0.92. The list shows a part of the results.
Assay: chemical genetic growth profiling, strain panel (AID 1159580);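 also: tested at 20 µM; growth read once vehicle control cultures reached saturation at 30 °C; 1 = growth at the plate median or of vehicle wells; lower values mean less growth of the strain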
Conditions: growth OD

Measured: normalized growth

COc1cc(O)c(C(=O)c2ccccc2)c(OC)c1
active: S. cerevisiae deletion strains, locus YLR418C, strain cdc73, stronger effect = lower value 0.813 | S. cerevisiae deletion strains, locus YNL307C, strain MCK1, stronger effect = lower value 0.73
inactive: S. cerevisiae deletion strains, locus YAL013W, strain DEP1, stronger effect = lower value 0.982 | S. cerevisiae deletion strains, locus YBR021W, strain FUR4, stronger effect = lower value 0.898 | S. cerevisiae deletion strains, locus YBR229C, strain ROT2, stronger effect = lower value 0.985 | S. cerevisiae deletion strains, locus YCL029C, strain bik1, stronger effect = lower value 0.996 | S. cerevisiae deletion strains, locus YDL035C, strain GPR1, stronger effect = lower value 0.972 | S. cerevisiae deletion strains, locus YDL074C, strain BRE1, stronger effect = lower value 0.922 | S. cerevisiae deletion strains, locus YDL101C, strain DUN1, stronger effect = lower value 0.986 | S. cerevisiae deletion strains, locus YDL134C, strain PPH21, stronger effect = lower value 0.984 | S. cerevisiae deletion strains, locus YDL185W, strain tfp1, stronger effect = lower value 0.989 | S. cerevisiae deletion strains, locus YDL192W, strain arf1, stronger effect = lower value 0.982 | S. cerevisiae deletion strains, locus YDR101C, strain arx1, stronger effect = lower value 0.961 | S. cerevisiae deletion strains, locus YDR150W, strain NUM1, stronger effect = lower value 0.994 | S. cerevisiae deletion strains, locus YDR162C, strain NBP2, stronger effect = lower value 0.907 | S. cerevisiae deletion strains, locus YDR318W, strain mcm21, stronger effect = lower value 0.956 | S. cerevisiae deletion strains, locus YDR388W, stronger effect = lower value 0.978 | S. cerevisiae deletion strains, locus YDR502C, strain sam2, stronger effect = lower value 0.937 | S. cerevisiae deletion strains, locus YEL061C, strain CIN8, stronger effect = lower value 0.984 | S. cerevisiae deletion strains, locus YER110C, stronger effect = lower value 0.994 | S. cerevisiae deletion strains, locus YER155C, strain BEM2, stronger effect = lower value 0.989 | S. cerevisiae deletion strains, locus YER167W, strain BCK2, stronger effect = lower value 0.954 | S. cerevisiae deletion strains, locus YGL078C, strain dbp3, stronger effect = lower value 0.99 | S. cerevisiae deletion strains, locus YGL086W, strain mad1, stronger effect = lower value 0.983 | S. cerevisiae deletion strains, locus YGL248W, strain PDE1, stronger effect = lower value 0.983 | S. cerevisiae deletion strains, locus YGR078C, strain PAC10, stronger effect = lower value 0.927 | S. cerevisiae deletion strains, locus YGR135W, strain pre9, stronger effect = lower value 0.92 | S. cerevisiae deletion strains, locus YGR229C, strain SMI1, stronger effect = lower value 0.885 | S. cerevisiae deletion strains, locus YGR252W, strain gcn5, stronger effect = lower value 0.914 | S. cerevisiae deletion strains, locus YHR030C, strain SLT2, stronger effect = lower value 0.945 | S. cerevisiae deletion strains, locus YHR079C, strain IRE1 (second series), stronger effect = lower value 0.966 | S. cerevisiae deletion strains, locus YHR094C, strain hxt1, stronger effect = lower value 0.986 | S. cerevisiae deletion strains, locus YHR129C, strain ARP1, stronger effect = lower value 0.972 | S. cerevisiae deletion strains, locus YHR200W, strain rpn10, stronger effect = lower value 0.985 | S. cerevisiae deletion strains, locus YIL066C, strain RNR3, stronger effect = lower value 0.938 | S. cerevisiae deletion strains, locus YIL073C, strain SPO22, stronger effect = lower value 1 | S. cerevisiae deletion strains, locus YIL125W, strain kgd1, stronger effect = lower value 0.981 | S. cerevisiae deletion strains, locus YIR030C, strain dcg1, stronger effect = lower value 0.979 | S. cerevisiae deletion strains, locus YJL095W, strain BCK1, stronger effect = lower value 0.806 | S. cerevisiae deletion strains, locus YJL134W, strain LCB3, stronger effect = lower value 0.986 | S. cerevisiae deletion strains, locus YJL168C, strain set2, stronger effect = lower value 0.99 | S. cerevisiae deletion strains, locus YJL187C, strain SWE1 (second series), stronger effect = lower value 0.964 | S. cerevisiae deletion strains, locus YJR043C, strain POL32, stronger effect = lower value 0.981 | S. cerevisiae deletion strains, locus YJR075W, strain HOC1, stronger effect = lower value 0.935 | S. cerevisiae deletion strains, locus YKL009W, strain mrt4, stronger effect = lower value 0.99 | S. cerevisiae deletion strains, locus YKL068W, stronger effect = lower value 0.986 | S. cerevisiae deletion strains, locus YKL085W, strain MDH1 (second series), stronger effect = lower value 0.987 | S. cerevisiae deletion strains, locus YKL085W, strain MDH1, stronger effect = lower value 0.987 | S. cerevisiae deletion strains, locus YKL190W, strain CNB1, stronger effect = lower value 0.991 | S. cerevisiae deletion strains, locus YKR001C, strain vps1, stronger effect = lower value 0.936 | S. cerevisiae deletion strains, locus YLR039C, strain RIC1, stronger effect = lower value 0.827 | S. cerevisiae deletion strains, locus YLR058C, strain SHM2, stronger effect = lower value 0.984 | S. cerevisiae deletion strains, locus YLR102C, strain apc9, stronger effect = lower value 0.98 | S. cerevisiae deletion strains, locus YLR262C, strain YPT6, stronger effect = lower value 0.817 | S. cerevisiae deletion strains, locus YLR268W, strain sec22, stronger effect = lower value 0.904 | S. cerevisiae deletion strains, locus YLR330W, strain CHS5, stronger effect = lower value 0.984 | S. cerevisiae deletion strains, locus YLR342W, strain FKS1 (second series), stronger effect = lower value 0.88 | S. cerevisiae deletion strains, locus YLR371W, strain rom2, stronger effect = lower value 0.991 | S. cerevisiae deletion strains, locus YML016C, strain PPZ1, stronger effect = lower value 0.981 | S. cerevisiae deletion strains, locus YML032C, strain rad52, stronger effect = lower value 0.994 | S. cerevisiae deletion strains, locus YML124C, strain tub3, stronger effect = lower value 0.983 | S. cerevisiae deletion strains, locus YMR078C, strain ctf18, stronger effect = lower value 0.98 | S. cerevisiae deletion strains, locus YMR223W, strain ubp8, stronger effect = lower value 0.966 | S. cerevisiae deletion strains, locus YMR263W, strain SAP30, stronger effect = lower value 0.962 | S. cerevisiae deletion strains, locus YMR307W, strain GAS1, stronger effect = lower value 0.647 | S. cerevisiae deletion strains, locus YNL067W, strain RPL9B, stronger effect = lower value 0.953 | S. cerevisiae deletion strains, locus YNL128W, strain TEP1, stronger effect = lower value 0.991 | S. cerevisiae deletion strains, locus YNL153C, strain GIM3, stronger effect = lower value 0.961 | S. cerevisiae deletion strains, locus YNL233W, strain BNI4, stronger effect = lower value 0.904 | S. cerevisiae deletion strains, locus YNL250W, strain rad50, stronger effect = lower value 1 | S. cerevisiae deletion strains, locus YNL271C, strain bni1, stronger effect = lower value 0.982 | S. cerevisiae deletion strains, locus YNL298W, strain CLA4, stronger effect = lower value 0.987 | S. cerevisiae deletion strains, locus YNL322C, strain KRE1, stronger effect = lower value 0.99 | S. cerevisiae deletion strains, locus YNR052C, strain pop2, stronger effect = lower value 1.01 | S. cerevisiae deletion strains, locus YOL006C, strain TOP1, stronger effect = lower value 0.824 | S. cerevisiae deletion strains, locus YOL012C, strain htz1 0.9 | S. cerevisiae deletion strains, locus YOL147C, strain pex11, stronger effect = lower value 0.965 | S. cerevisiae deletion strains, locus YOR061W, strain CKA2, stronger effect = lower value 0.989 | S. cerevisiae deletion strains, locus YOR069W, strain VPS5, stronger effect = lower value 0.987 | S. cerevisiae deletion strains, locus YOR136W, strain idh2, stronger effect = lower value 1.01 | S. cerevisiae deletion strains, locus YOR144C, strain elg1, stronger effect = lower value 0.983 | S. cerevisiae deletion strains, locus YOR184W, strain ser1, stronger effect = lower value 0.931 | S. cerevisiae deletion strains, locus YOR316C, strain cot1, stronger effect = lower value 0.981 | S. cerevisiae deletion strains, locus YPL055C, strain LGE1, stronger effect = lower value 0.927 | S. cerevisiae deletion strains, locus YPL241C, strain CIN2, stronger effect = lower value 0.986 | S. cerevisiae deletion strains, locus YPR119W, strain clb2, stronger effect = lower value 0.98 | S. cerevisiae deletion strains, locus YPR141C, strain kar3, stronger effect = lower value 0.99 | S. cerevisiae deletion strains, locus YPR163C, strain tif3, stronger effect = lower value 0.928 | S. cerevisiae deletion strains, locus YPR167C, strain met16, stronger effect = lower value 0.978 | S. cerevisiae deletion strains, strain wtn01, stronger effect = lower value 0.929 | S. cerevisiae strains, strain wild type, stronger effect = lower value 0.983

— PubChem BioAssay AID1159580 (chemical genetic matrix, 2015)
